# Measured values: PubChem BioAssay AID1159580 (chemical genetic matrix, 2015)
# Values joined by “and” are separate entries in the source; they are usually repeats but may differ in a detail not shown here. Equal entries are not always repeated. Out of some 5,500 compounds screened, about 2,000 (36%) were called active. Not shown: some 18% with an inconclusive outcome. The list shows a part of the results. Unmarked numbers belong to inactive results. No stated cut-off is given here; in the data, active means normalized growth mostly below about 0.91 (no sharp cut-off); inconclusive means no clear call, values can overlap the other calls; inactive means mostly above about 0.92.
# Assay: chemical genetic growth profiling, strain panel (AID 1159580);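 further: tested at 20 µM; growth read once vehicle control cultures reached saturation at 30 °C; 1 = growth at the plate median or of vehicle wells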
# Details: growth OD
structure (smiles),measurement,setting,value
O=c1[nH]c2ccccc2n1C1CCN(CCCC(c2ccc(F)cc2)c2ccc(F)cc2)CC1,normalized growth,"S. cerevisiae deletion strains, locus YNL128W, strain TEP1, stronger effect = lower value",0.965
same,normalized growth,"S. cerevisiae deletion strains, locus YNL153C, strain GIM3, stronger effect = lower value",0.974
same,normalized growth,"S. cerevisiae deletion strains, locus YNL183C, strain NPR1, stronger effect = lower value",0.937
same,normalized growth,"S. cerevisiae deletion strains, locus YNL197C, strain WHI3, stronger effect = lower value",1.1
same,normalized growth,"S. cerevisiae deletion strains, locus YNL209W, strain ssb2, stronger effect = lower value",1.02
same,normalized growth,"S. cerevisiae deletion strains, locus YNL224C, strain SQS1, stronger effect = lower value",1.01
same,normalized growth,"S. cerevisiae deletion strains, locus YNL233W, strain BNI4, stronger effect = lower value",0.985
same,normalized growth,"S. cerevisiae deletion strains, locus YNL248C, strain rpa49, stronger effect = lower value",0.878 (active)
same,normalized growth,"S. cerevisiae deletion strains, locus YNL250W, strain rad50, stronger effect = lower value",0.986
same,normalized growth,"S. cerevisiae deletion strains, locus YNL271C, strain bni1, stronger effect = lower value",1.01
same,normalized growth,"S. cerevisiae deletion strains, locus YNL298W, strain CLA4, stronger effect = lower value",1.01
same,normalized growth,"S. cerevisiae deletion strains, locus YNL307C, strain MCK1, stronger effect = lower value",0.927
same,normalized growth,"S. cerevisiae deletion strains, locus YNL322C, strain KRE1 (second series), stronger effect = lower value",1.03
same,normalized growth,"S. cerevisiae deletion strains, locus YNL322C, strain KRE1, stronger effect = lower value",0.99
same,normalized growth,"S. cerevisiae deletion strains, locus YNR049C, strain mso1, stronger effect = lower value",0.991
same,normalized growth,"S. cerevisiae deletion strains, locus YNR052C, strain pop2, stronger effect = lower value",0.996
same,normalized growth,"S. cerevisiae deletion strains, locus YOL006C, strain TOP1, stronger effect = lower value",0.848
same,normalized growth,"S. cerevisiae deletion strains, locus YOL012C, strain htz1",0.998
same,normalized growth,"S. cerevisiae deletion strains, locus YOL147C, strain pex11, stronger effect = lower value",1
same,normalized growth,"S. cerevisiae deletion strains, locus YOR001W, strain rrp6, stronger effect = lower value",0.817 (active)
same,normalized growth,"S. cerevisiae deletion strains, locus YOR061W, strain CKA2, stronger effect = lower value",0.972
same,normalized growth,"S. cerevisiae deletion strains, locus YOR069W, strain VPS5, stronger effect = lower value",0.991
same,normalized growth,"S. cerevisiae deletion strains, locus YOR070C, strain gyp1, stronger effect = lower value",0.963
same,normalized growth,"S. cerevisiae deletion strains, locus YOR080W, strain dia2, stronger effect = lower value",1
same,normalized growth,"S. cerevisiae deletion strains, locus YOR083W, strain WHI5 (second series), stronger effect = lower value",0.874
same,normalized growth,"S. cerevisiae deletion strains, locus YOR083W, strain WHI5, stronger effect = lower value",0.857 (active)
same,normalized growth,"S. cerevisiae deletion strains, locus YOR106W, strain vam3, stronger effect = lower value",0.92
same,normalized growth,"S. cerevisiae deletion strains, locus YOR136W, strain idh2, stronger effect = lower value",0.986
same,normalized growth,"S. cerevisiae deletion strains, locus YOR144C, strain elg1, stronger effect = lower value",1
same,normalized growth,"S. cerevisiae deletion strains, locus YOR184W, strain ser1, stronger effect = lower value",0.894
same,normalized growth,"S. cerevisiae deletion strains, locus YOR231W, strain MKK1, stronger effect = lower value",0.984
same,normalized growth,"S. cerevisiae deletion strains, locus YOR265W, strain rbl2, stronger effect = lower value",0.992
same,normalized growth,"S. cerevisiae deletion strains, locus YOR270C, strain vph1, stronger effect = lower value",0.449 (active)
same,normalized growth,"S. cerevisiae deletion strains, locus YOR290C, strain snf2, stronger effect = lower value",0.638 (active)
same,normalized growth,"S. cerevisiae deletion strains, locus YOR316C, strain cot1, stronger effect = lower value",0.995
same,normalized growth,"S. cerevisiae deletion strains, locus YPL051W, strain arl3, stronger effect = lower value",0.954
same,normalized growth,"S. cerevisiae deletion strains, locus YPL055C, strain LGE1, stronger effect = lower value",0.924
same,normalized growth,"S. cerevisiae deletion strains, locus YPL078C, strain atp4, stronger effect = lower value",0.956
same,normalized growth,"S. cerevisiae deletion strains, locus YPL106C, strain sse1, stronger effect = lower value",1.07
same,normalized growth,"S. cerevisiae deletion strains, locus YPL240C, strain hsp82, stronger effect = lower value",1.02
same,normalized growth,"S. cerevisiae deletion strains, locus YPL241C, strain CIN2, stronger effect = lower value",0.986 and 1
same,normalized growth,"S. cerevisiae deletion strains, locus YPL256C, strain CLN2, stronger effect = lower value",0.965
same,normalized growth,"S. cerevisiae deletion strains, locus YPR119W, strain clb2, stronger effect = lower value",0.995
same,normalized growth,"S. cerevisiae deletion strains, locus YPR141C, strain kar3, stronger effect = lower value",0.996
same,normalized growth,"S. cerevisiae deletion strains, locus YPR163C, strain tif3, stronger effect = lower value",1
same,normalized growth,"S. cerevisiae deletion strains, locus YPR167C, strain met16, stronger effect = lower value",0.986
same,normalized growth,"S. cerevisiae deletion strains, strain wtn01, stronger effect = lower value",0.989
same,normalized growth,"S. cerevisiae strains, strain wild type, stronger effect = lower value",0.993
